According to PubChem BioAssay (NCATS):
Records with an inconclusive call do not appear. A call without a number means that no potency is given here. Calls of active or inactive are those of the source. Calls come from the whole dose curve; as a rule, active = well fitted inhibition curve with a large enough effect; inconclusive = small, poorly fitted or top-dose-only effect; inactive = no such curve, though single readings can be large or run the other way.

What follows are molecules tested against Cytochrome P450 3A7 (Homo sapiens) (UniProt P24462) (assay: Cytochrome P450 family 3 subfamily A member 7 (CYP3A7) small molecule antagonists: luciferase biochemical qHTS assay (AID 1963596; note: nearly all actives have a fitted effect of over 40% in size)). Conditions: P450-Glo CYP3A7 enzyme luminescence, 1 h; series mostly up to 57.4 µM.
Summary of the method: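 Biochemical CYP3A7 activity measured with P450-Glo system: luciferin formed from proluciferin substrate in NADPH-driven reaction (1 h, room temperature) after 10 min compound preincubation. Signal in relative luminescence units.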
Potency is the fitted concentration of half-maximal effect.

Cytochrome P450 3A7 (Homo sapiens), sequence (P24462 whole entry, looked up): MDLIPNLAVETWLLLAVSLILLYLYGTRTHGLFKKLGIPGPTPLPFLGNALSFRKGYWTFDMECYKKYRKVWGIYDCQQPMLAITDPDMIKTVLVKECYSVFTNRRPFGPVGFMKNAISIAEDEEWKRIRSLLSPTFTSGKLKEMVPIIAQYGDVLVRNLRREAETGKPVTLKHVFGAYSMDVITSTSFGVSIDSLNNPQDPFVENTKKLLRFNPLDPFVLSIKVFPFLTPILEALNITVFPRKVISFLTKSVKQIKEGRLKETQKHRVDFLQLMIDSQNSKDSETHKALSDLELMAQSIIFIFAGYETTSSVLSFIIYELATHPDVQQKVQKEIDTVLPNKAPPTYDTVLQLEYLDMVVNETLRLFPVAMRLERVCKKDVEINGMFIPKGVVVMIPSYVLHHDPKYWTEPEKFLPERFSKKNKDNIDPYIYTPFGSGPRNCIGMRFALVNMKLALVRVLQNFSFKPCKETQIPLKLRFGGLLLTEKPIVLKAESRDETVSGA

SMILES | Potency
CCn1c(N)c(C(=O)NC)c(=O)c2ccc(C#C[C@@](C)(O)COC)nc21 | inactive
N=C(N)n1cccn1 | inactive
COC(C(=O)N1Cc2[nH]nc(NC(=O)c3ccc(N4CCN(C)CC4)cc3)c2C1)c1ccccc1 (stereo not given) | inactive
Fc1ccc(-c2c3cccc(C(F)(F)F)c3nn2Cc2ccc(F)cc2Cl)cc1 | inactive
CC1(C#N)CCN(c2c(C(=O)N3CCN(S(C)(=O)=O)CC3)cnc3cc(F)c(F)cc23)CC1 | 14.1 µM (active)
COC(C)=O | inactive
CC1=CC(O)=NS(=O)(=O)O1 | inactive
c1ccc(C(OC2CCN(CCCc3nn[nH]n3)CC2)c2ccccc2)cc1 | inactive
COc1ccc(NC(=O)c2ccc(C(=N)N(C)C)cc2)c(C(=O)Nc2ccc(Cl)cn2)c1 | inactive
CCC(=O)O | inactive
CC1(C)[C@H]2C[C@H](C/C=C\CCCC(=O)O)[C@@H](NC(=O)c3csc4ccc(O)cc34)[C@@H]1C2 | inactive
CCC(Cc1c(I)cc(I)c(O)c1I)C(=O)O (stereo not given) | 16.9 µM (active)
Nc1c(CC(=O)O)cccc1C(=O)c1ccccc1 | inactive
C/C=C/C=C/C(=O)O | inactive
NCc1c[nH]c(=S)n1C1CCc2c(F)cc(F)cc2C1 (stereo not given) | 15.1 µM (active)
N#Cc1c[nH]c2c(C(=O)N3CCN(CCc4ccc(F)cc4)CC3)cccc12 | inactive
O=S(O)CO | inactive
NC(Cc1ccc(O)c(O)c1)C(=O)O (stereo not given) | inactive
O=C(O)[C@@H]1CCCN1 | inactive
Cc1ncc(C[n+]2csc(CCO)c2C)c(N)n1 | inactive
CC(C)[C@H](N)C(=O)O | inactive
CC(C)c1cccc(O)c(=O)c1 | inactive
CCOC(=O)C(CCc1ccccc1)NC1CCCN2CCCC(C(=O)O)N2C1=O (stereo not given) | inactive
COc1ccc(-c2nc(-c3ccc(-c4cccc(Cl)c4)o3)[nH]c2-c2ccc(OC)cc2)cc1 | inactive
COc1cccc(-n2nc(C(=O)O)cc2-c2ccc(C3CCCCC3)c(Cl)c2)c1 | inactive
